Sm TGR block – blocks Schistosoma mansoni thioredoxin glutathione reductase; Q962Y6; purified TGR, DTNB reduction, TNB absorbance 405 nm; Potency, µM (highest dose often 114 µM), inactives show top-dose activity change, negative = inhibition, hits mostly inhibitors; hit rate 3% among 360,000; note: potency is the fitted concentration of half-maximal effect; % is set by controls: 0 for no effect and ±100 for the full control effect; nearly all actives have a fitted effect of over 60% in size
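Kinetic colorimetric format: TGR-catalysed, NADPH-driven DTNB reduction monitored via TNB absorbance. Enzyme dispensed at 20 nM; compound exposure 15 min at room temperature before reaction start.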
Pf growth 48h – P. falciparum growth inhibition at 48 hours (one generation); AID 504832; hit rate 5.9% among 310,000; Potency, µM (doses to about 28.7 µM), for the others: at the highest dose activity change, negative = inhibition, most hits filed as inhibitors; P. falciparum luciferase growth in erythrocytes, 48 h; note: potency is the fitted concentration of half-maximal effect; % is set by controls: 0 for no effect and ±100 for the full control effect
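Read-out is firefly luciferase luminescence from an integrated reporter in P. falciparum, so falling signal marks reduced parasite growth. Infected erythrocytes were at 2% hematocrit and 0.1% parasitemia (final) in Albumax-supplemented RPMI 1640.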
Pf growth 96h – P. falciparum growth inhibition at 96 hours; Potency, µM (highest dose often 28.7 µM), inactives show at the top dose activity change, negative = inhibition, actives largely listed as inhibitors; P. falciparum luciferase reporter growth, 96 h; hit rate 6.9% among 320,000; note: potency is the fitted concentration of half-maximal effect; % is set by controls: 0 for no effect and ±100 for the full control effect
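Parasite growth measured via integrated firefly luciferase reporter in P. falciparum. Infected erythrocytes at 2% hematocrit, 0.05% parasitemia final were treated 96 hours at 37 C under 5% CO2, and luminescence was read.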
HCV inhibitor – blocks hepatitis C virus; Huh7.5.1 HCVcc-Cre infection, luciferase reporter, 44 h; AID 651820; Potency, µM (titrated, usually from 41.8 µM), for the others: at the top dose activity change, negative = inhibition, hits mostly inhibitors; hit rate 3.4% among 340,000; note: potency is the fitted concentration of half-maximal effect; % is set by controls: 0 for no effect and ±100 for the full control effect
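Seed cells (1,000/well) for 4 h; treat with compound and infect with HCVcc-Cre, moi about 0.5. Incubate 44 h, then detect luciferase activity.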
SARS PLpro yeast – inhibitors of SARS-CoV papain-like protease in yeast; hit rate 0.19% among 330,000; S. cerevisiae expressing SARS-CoV PLpro, growth rescue; Potency, µM (top dose mostly 32.9 µM), without a hit: top-dose activity, positive = growth rescue, most hits filed as activators; AID 485353; calls by dose curve; note: potency is the fitted concentration of half-maximal effect; 0% is about no effect; nearly all actives have a fitted effect of over 55% in size
HCMV inh – human cytomegalovirus inhibition; HFF cells, HCMV-luciferase reporter, 72 h; active compounds read low; activity change, negative = inhibition, % at 57.5 µM; hit rate 4.5% among 410,000; AID 1259415; in the data active = activity change below about -60%; inconclusive = no clear call, values can overlap the other calls; inactive = above about -39%; note: % is set by controls: 0 for no effect and ±100 for the full control effect
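Two compound doses tested in HFFs infected with HCMV-luciferase, MOI 1 PFU/cell, 72 h at 37C. Lysate luminescence read with OneGlo; data normalized against buffer-only and 10uM Salinomycin inhibitor controls.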
* marks the source's active call; other numbers are inactive results; i = inactive; ? = inconclusive; nt = not tested or not shown. Rows were chosen to be rich in hits. Some 15% of all compounds tested hit in one or more screens of this group. Unless noted, calls come from the whole dose curve; as a rule, active = well fitted curve in the direction sought with a large enough effect; inconclusive = small, poorly fitted or top-dose-only effect, or another doubt; inactive = no such curve, though single readings can be large; an effect the other way counts as inactive or inconclusive.

SMILES	Sm TGR block	Pf growth 48h	Pf growth 96h	HCV inhibitor	SARS PLpro yeast	HCMV inh
N#Cc1c(/N=C/c2c(O)n(Cc3ccco3)c(=O)[nH]c2=O)sc2c1CCCC2	89µM*	51%	?	-8%	24%	1
COc1ccc(N2CCN(C(=O)Cc3noc4ccc(C)cc34)CC2)cc1	-7%	nt	nt	nt	nt	-10
C=CCOc1ccccc1CNCCc1ccc(S(N)(=O)=O)cc1	3%	2%	38%	7%	3%	10
O=C(NC(=S)Nc1ccccc1Br)c1ccc2c(c1)OCO2	14µM*	101%	-10%	?	0%	-20
COc1cccc(CNC(=O)Cn2c(=O)cc(C(F)(F)F)c3c(C)nn(C)c32)c1OC	0%	nt	nt	nt	nt	9
COc1cccc2c1C(=O)c1c(O)c3c(c(O)c1C2=O)CC(O)(C(=O)CO)CC3OC1CC(N(C)C)C(O)C(C)O1 (centres undefined)	nt	nt	nt	?	nt	-98*
CN(C)c1ccc(/C=C/c2nc3ccccc3c(=O)[nH]2)cc1	6%	-52%	32%	-11%	-2%	25
O=C(C(Cc1ccccc1)NS(=O)(=O)c1cccc2cccnc12)N1CCc2ccccc21 (centres undefined)	5%	nt	?	12%	-2%	?
Cc1nn(CC(=O)Nc2cccc(C(F)(F)F)c2)c(=O)c2nn(-c3ccccc3)c(C)c12	2%	nt	nt	nt	nt	-12
CCn1c(CNc2nc3ccccc3n2C(C)C)nc2ccccc21	0%	?	12µM*	-22%	7%	?
CCCn1c(NC(=O)c2ccc([N+](=O)[O-])o2)nc2ccccc21	-33%	?	?	?	-1%	-63*
Cc1cc(O)c(C(c2ccccc2)N2CCCCC2)c(=O)n1Cc1ccco1 (centres undefined)	10µM*	nt	nt	nt	nt	10
CCc1ccc(C(=O)c2cn(CC(=O)Nc3ccc4c(c3)OCCO4)c3ccc(C)cc3c2=O)cc1	-2%	nt	nt	nt	nt	-9
COc1ccc(C(C(=O)NCCC(C)C)N(CCN2CCOCC2)C(=O)Cn2nnc3ccccc32)c(OC)c1 (centres undefined)	14%	?	5.2µM*	12%	-1%	-15
O=C1CC(c2ccco2)CC(O)=C1C=Nc1cc(Cl)cc(Cl)c1 (centres undefined)	18µM*	5%	nt	5%	-11%	23
Cc1ccc(C)c(OCC(O)CN2CCC(Cc3ccccc3)CC2)c1 (centres undefined)	-4%	7.4µM*	?	11%	-1%	-111*
Cc1ccccc1N(CC(=O)O)S(C)(=O)=O	-3%	-11%	?	-1%	-8%	21
CC(=O)Oc1ccc2ccccc2c1C(NC(=O)Cc1ccccc1)c1ccccc1Cl (centres undefined)	3%	2.6µM*	27%	?	-9%	-16
Cc1cc(C)c2cc(CN(Cc3ccco3)C(=S)NCC3CCCO3)c(=O)[nH]c2c1 (centres undefined)	25µM*	2.1µM*	?	?	1%	-3
COc1ccc(NC(=S)NCCCCCC(=O)C[N+](=O)[O-])cc1	20µM*	?	?	0%	-1%	-20
CCNc1nc(SCCOc2ccc(C)cc2)nc(N(C)C)n1	12%	1%	-1%	11µM*	-6%	-28
CCN1CCN(Cc2nc3c(c(=O)n(C)c(=O)n3C)n2Cc2cccc3ccccc23)CC1	-9%	?	-22%	?	4%	-13
COc1ccccc1NC(=O)CSc1nnnn1-c1ccc(F)cc1	-5%	-10%	?	?	2%	-20

Screening results as filed in PubChem BioAssay.
